Data as given in ChEMBL document CHEMBL1961873, “Compounds: GSK PKIS; Assays: Nanosyn kinase panel” (2012).

What was measured:
[1] = molecular target: Calcium/calmodulin-dependent protein kinase type II subunit alpha (Homo sapiens) (UniProt Q9UQM7); details: at 1 µM;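 note: reported value is a mean percent inhibition of CAMK2A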
[2] = molecular target: Calcium/calmodulin-dependent protein kinase type II subunit delta (Homo sapiens) (UniProt Q13557); details: at 0.1 µM
[3] = molecular target: Calcium/calmodulin-dependent protein kinase type II subunit delta (Homo sapiens) (UniProt Q13557); details: at 1 µM
[4] = molecular target: T1, Calcium/calmodulin-dependent protein kinase type IV (Homo sapiens) (UniProt Q16566); details: at 0.1 µM
T1 sequence (whole entry): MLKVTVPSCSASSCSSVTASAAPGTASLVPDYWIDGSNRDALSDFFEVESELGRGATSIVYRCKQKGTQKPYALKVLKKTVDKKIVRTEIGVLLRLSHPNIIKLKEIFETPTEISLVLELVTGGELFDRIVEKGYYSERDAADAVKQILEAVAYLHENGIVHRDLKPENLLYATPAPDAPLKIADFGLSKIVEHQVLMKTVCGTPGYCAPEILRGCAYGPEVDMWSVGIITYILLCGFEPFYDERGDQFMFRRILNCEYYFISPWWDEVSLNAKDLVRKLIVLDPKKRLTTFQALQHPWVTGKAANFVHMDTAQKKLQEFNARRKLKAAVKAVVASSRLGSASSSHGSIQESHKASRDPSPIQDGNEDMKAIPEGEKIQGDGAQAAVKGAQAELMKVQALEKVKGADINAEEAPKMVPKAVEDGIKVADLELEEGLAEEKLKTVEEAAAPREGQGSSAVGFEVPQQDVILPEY

[5] = molecular target: T1, Calcium/calmodulin-dependent protein kinase type IV (Homo sapiens); details: at 1 µM
[6] = molecular target: T2, Serine/threonine-protein kinase Chk1 (Homo sapiens) (UniProt O14757); details: at 0.1 µM
T2 sequence (whole entry): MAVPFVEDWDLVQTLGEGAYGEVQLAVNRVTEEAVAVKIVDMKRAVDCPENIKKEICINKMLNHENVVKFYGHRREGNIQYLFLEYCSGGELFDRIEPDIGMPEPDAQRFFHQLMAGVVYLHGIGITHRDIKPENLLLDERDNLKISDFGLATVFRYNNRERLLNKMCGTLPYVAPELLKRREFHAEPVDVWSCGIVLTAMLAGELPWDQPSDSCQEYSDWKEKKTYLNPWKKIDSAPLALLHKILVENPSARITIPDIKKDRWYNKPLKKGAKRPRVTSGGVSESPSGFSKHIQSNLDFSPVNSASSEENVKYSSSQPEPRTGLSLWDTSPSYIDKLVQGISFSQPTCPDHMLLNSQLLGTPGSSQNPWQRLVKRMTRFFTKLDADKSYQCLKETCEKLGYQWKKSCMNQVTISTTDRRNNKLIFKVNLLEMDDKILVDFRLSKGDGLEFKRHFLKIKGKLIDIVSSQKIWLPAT

[7] = molecular target: T2, Serine/threonine-protein kinase Chk1 (Homo sapiens); details: at 1 µM
[8] = molecular target: Serine/threonine-protein kinase Chk2 (Homo sapiens) (UniProt O96017); details: at 0.1 µM
[9] = molecular target: Serine/threonine-protein kinase Chk2 (Homo sapiens) (UniProt O96017); details: at 1 µM
[10] = molecular target: Death-associated protein kinase 1 (Homo sapiens) (UniProt P53355); details: at 0.1 µM
[11] = molecular target: Death-associated protein kinase 1 (Homo sapiens) (UniProt P53355); details: at 1 µM
[12] = molecular target: T3, Serine/threonine-protein kinase DCLK2 (Homo sapiens) (UniProt Q8N568); details: at 0.1 µM
T3 sequence (whole entry): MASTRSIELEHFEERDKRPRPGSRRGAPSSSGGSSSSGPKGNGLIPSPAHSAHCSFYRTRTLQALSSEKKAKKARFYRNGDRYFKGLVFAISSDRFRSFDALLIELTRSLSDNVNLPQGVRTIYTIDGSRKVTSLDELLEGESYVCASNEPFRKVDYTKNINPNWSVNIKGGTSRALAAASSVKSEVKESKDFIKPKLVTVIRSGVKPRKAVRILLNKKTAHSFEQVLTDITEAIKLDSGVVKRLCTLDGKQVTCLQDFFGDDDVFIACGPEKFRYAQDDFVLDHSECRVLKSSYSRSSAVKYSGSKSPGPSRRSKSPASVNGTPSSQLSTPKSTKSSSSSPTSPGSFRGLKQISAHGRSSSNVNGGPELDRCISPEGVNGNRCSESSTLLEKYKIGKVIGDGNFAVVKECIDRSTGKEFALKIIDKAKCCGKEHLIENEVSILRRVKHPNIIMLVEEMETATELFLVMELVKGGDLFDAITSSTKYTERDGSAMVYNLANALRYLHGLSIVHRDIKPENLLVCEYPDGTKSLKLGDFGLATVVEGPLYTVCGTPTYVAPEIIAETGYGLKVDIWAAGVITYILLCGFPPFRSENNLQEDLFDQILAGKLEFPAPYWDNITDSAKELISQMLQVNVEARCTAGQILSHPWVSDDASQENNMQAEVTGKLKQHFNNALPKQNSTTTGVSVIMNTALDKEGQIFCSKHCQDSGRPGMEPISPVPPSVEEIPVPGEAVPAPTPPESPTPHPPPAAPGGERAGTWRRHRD

[13] = molecular target: T3, Serine/threonine-protein kinase DCLK2 (Homo sapiens); details: at 1 µM
[14] = molecular target: MAP kinase-activated protein kinase 2 (Homo sapiens) (UniProt P49137); details: at 0.1 µM
[15] = molecular target: MAP kinase-activated protein kinase 2 (Homo sapiens) (UniProt P49137); details: at 1 µM
[16] = molecular target: MAP kinase-activated protein kinase 3 (Homo sapiens) (UniProt Q16644); details: at 0.1 µM
[17] = molecular target: MAP kinase-activated protein kinase 3 (Homo sapiens) (UniProt Q16644); details: at 1 µM
[18] = molecular target: Serine/threonine-protein kinase MARK1 (Homo sapiens) (UniProt Q9P0L2); details: at 0.1 µM
[19] = molecular target: Serine/threonine-protein kinase MARK1 (Homo sapiens) (UniProt Q9P0L2); details: at 1 µM
[20] = molecular target: MAP/microtubule affinity-regulating kinase 3 (Homo sapiens) (UniProt P27448); details: at 0.1 µM;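 note: mean percent inhibition of MARK3 kinase activity, measured within the GSK PKIS screening panel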
Chain of MAP/microtubule affinity-regulating kinase 3 (Homo sapiens) (P27448 whole entry, looked up): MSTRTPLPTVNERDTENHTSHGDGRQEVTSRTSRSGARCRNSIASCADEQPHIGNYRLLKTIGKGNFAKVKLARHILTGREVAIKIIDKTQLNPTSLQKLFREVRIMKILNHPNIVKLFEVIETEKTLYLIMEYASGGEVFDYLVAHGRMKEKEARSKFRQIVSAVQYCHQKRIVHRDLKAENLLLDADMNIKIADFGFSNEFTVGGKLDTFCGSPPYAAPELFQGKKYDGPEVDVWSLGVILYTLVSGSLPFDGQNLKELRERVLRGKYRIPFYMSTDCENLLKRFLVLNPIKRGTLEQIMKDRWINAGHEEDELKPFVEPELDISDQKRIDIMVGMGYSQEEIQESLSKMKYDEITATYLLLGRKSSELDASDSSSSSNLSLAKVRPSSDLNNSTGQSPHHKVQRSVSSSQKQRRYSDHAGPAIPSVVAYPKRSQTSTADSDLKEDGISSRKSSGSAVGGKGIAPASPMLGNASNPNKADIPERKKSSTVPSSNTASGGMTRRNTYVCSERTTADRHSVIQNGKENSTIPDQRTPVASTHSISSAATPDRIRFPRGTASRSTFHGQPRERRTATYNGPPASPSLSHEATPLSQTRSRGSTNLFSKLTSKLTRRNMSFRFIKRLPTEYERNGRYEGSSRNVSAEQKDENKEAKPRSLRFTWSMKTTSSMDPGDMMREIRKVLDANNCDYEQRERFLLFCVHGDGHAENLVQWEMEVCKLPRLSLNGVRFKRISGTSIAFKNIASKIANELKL

Chain of MAP kinase-activated protein kinase 2 (Homo sapiens) (P49137 whole entry, looked up): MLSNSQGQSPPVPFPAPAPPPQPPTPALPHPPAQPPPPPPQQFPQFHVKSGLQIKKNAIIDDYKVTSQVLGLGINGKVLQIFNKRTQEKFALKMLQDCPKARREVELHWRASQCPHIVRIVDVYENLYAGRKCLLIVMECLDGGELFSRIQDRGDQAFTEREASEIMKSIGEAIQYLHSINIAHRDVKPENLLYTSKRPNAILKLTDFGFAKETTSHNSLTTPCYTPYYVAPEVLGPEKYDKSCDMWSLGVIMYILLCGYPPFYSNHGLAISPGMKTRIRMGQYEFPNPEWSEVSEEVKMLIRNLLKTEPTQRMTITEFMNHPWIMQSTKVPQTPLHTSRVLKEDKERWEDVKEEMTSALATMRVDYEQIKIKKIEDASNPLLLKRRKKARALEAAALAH
Chain of Serine/threonine-protein kinase MARK1 (Homo sapiens) (Q9P0L2 whole entry, looked up): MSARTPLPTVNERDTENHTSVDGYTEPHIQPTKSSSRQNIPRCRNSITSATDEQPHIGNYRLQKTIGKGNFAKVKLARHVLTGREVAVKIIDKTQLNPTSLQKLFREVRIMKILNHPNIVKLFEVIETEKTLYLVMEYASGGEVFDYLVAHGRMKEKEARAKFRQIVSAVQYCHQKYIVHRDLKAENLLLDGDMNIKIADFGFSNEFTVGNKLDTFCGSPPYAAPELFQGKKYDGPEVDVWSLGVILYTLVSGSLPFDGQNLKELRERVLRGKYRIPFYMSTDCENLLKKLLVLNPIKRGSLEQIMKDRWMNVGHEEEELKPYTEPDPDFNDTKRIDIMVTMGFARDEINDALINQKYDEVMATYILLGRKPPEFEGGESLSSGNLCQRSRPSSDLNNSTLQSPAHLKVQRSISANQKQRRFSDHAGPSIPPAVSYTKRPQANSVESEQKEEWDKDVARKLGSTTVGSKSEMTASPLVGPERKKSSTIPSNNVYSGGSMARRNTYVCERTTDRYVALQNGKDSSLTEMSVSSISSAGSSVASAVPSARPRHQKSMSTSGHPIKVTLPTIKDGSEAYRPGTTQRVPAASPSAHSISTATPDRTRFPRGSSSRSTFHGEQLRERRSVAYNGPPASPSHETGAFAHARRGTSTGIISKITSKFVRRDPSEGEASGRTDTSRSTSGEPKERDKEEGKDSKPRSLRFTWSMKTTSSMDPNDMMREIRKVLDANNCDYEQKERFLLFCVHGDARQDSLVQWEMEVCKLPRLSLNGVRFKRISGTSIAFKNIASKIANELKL
Chain of Serine/threonine-protein kinase Chk2 (Homo sapiens) (O96017 whole entry): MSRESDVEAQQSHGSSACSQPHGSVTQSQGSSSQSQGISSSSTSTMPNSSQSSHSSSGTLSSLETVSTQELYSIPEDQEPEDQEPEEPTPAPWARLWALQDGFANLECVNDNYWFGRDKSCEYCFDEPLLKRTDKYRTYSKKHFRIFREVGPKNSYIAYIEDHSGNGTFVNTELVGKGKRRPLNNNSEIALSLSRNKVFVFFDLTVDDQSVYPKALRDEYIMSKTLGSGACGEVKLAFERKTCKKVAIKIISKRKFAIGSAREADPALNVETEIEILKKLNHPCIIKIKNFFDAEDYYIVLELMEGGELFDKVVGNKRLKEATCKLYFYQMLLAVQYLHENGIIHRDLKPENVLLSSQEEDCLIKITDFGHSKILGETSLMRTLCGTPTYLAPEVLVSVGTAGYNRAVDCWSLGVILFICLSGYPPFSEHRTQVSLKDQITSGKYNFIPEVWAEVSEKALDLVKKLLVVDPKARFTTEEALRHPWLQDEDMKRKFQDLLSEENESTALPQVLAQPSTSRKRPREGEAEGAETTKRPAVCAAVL
Chain of Calcium/calmodulin-dependent protein kinase type II subunit alpha (Homo sapiens) (Q9UQM7 whole entry): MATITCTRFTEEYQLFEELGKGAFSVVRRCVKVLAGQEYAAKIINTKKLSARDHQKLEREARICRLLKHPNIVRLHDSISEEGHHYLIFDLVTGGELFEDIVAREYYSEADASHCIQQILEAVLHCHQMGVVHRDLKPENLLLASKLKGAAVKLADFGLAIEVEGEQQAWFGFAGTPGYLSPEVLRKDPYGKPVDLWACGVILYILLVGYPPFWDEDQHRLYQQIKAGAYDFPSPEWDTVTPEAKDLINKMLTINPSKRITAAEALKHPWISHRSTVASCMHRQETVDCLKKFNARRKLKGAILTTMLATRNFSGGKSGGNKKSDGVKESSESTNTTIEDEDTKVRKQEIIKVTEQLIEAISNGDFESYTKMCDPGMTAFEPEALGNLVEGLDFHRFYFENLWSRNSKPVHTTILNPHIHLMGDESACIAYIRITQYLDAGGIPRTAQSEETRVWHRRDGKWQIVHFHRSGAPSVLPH
Chain of Calcium/calmodulin-dependent protein kinase type II subunit delta (Homo sapiens) (Q13557 whole entry): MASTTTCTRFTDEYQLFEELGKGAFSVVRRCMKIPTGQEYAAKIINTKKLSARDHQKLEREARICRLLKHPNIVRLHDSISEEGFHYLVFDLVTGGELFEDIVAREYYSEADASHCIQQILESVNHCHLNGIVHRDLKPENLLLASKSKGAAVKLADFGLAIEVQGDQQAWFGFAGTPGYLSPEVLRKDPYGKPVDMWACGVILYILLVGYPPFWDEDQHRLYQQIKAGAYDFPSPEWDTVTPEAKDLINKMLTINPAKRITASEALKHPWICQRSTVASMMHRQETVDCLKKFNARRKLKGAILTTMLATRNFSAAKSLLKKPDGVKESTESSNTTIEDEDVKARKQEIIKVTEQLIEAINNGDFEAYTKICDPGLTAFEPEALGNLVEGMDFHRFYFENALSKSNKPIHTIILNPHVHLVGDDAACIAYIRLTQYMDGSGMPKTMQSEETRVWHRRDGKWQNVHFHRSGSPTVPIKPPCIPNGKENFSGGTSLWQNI
Chain of Death-associated protein kinase 1 (Homo sapiens) (P53355 whole entry, looked up): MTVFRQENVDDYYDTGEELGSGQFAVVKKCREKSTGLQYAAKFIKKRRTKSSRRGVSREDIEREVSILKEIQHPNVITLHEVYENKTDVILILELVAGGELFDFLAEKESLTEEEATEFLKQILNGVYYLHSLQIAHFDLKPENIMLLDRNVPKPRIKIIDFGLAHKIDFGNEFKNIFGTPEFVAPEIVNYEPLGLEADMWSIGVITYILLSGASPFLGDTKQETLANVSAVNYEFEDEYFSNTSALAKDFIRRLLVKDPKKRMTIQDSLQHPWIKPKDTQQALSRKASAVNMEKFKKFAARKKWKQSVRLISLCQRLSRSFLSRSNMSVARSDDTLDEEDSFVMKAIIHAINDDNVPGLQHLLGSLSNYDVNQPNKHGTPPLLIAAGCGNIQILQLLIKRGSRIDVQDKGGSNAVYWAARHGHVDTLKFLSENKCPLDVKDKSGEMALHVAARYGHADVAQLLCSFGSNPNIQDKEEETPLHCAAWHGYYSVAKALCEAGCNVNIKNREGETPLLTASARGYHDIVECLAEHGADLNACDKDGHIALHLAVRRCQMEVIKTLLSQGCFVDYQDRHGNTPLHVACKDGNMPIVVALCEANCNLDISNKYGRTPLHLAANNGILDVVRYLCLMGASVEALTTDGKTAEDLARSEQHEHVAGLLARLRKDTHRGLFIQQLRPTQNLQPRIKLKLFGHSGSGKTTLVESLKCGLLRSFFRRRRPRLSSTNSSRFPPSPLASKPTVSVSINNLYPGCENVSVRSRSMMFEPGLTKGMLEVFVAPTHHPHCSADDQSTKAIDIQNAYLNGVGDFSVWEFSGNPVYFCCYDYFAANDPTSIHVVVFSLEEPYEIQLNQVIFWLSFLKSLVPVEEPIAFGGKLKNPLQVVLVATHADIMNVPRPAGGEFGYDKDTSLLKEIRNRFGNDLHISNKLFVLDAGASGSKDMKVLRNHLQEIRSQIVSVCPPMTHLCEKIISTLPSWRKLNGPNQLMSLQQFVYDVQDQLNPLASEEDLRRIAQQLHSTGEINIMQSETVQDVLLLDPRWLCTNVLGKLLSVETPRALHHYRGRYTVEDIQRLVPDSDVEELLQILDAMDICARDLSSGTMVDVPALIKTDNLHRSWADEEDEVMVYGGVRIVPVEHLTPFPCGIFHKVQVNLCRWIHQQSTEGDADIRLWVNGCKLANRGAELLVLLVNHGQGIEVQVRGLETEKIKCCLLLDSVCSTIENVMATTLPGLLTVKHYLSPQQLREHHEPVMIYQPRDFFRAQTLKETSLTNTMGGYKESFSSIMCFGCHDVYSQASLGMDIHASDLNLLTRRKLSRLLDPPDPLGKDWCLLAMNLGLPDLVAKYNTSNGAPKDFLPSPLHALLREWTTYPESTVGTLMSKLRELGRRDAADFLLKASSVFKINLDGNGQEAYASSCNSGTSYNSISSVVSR

| Structure (SMILES) | inhibition [1] [%] | inhibition [2] [%] | inhibition [3] [%] | inhibition [4] [%] | inhibition [5] [%] | inhibition [6] [%] | inhibition [7] [%] | inhibition [8] [%] | inhibition [9] [%] | inhibition [10] [%] | inhibition [11] [%] | inhibition [12] [%] | inhibition [13] [%] | inhibition [14] [%] | inhibition [15] [%] | inhibition [16] [%] | inhibition [17] [%] | inhibition [18] [%] | inhibition [19] [%] | inhibition [20] [%] |
| --- | --- | --- | --- | --- | --- | --- | --- | --- | --- | --- | --- | --- | --- | --- | --- | --- | --- | --- | --- | --- |
| N#Cc1cccc(Nc2ncc(-c3ccccc3)o2)c1 | 1.79 | 0.08 | 2.56 | -2.03 | -2.55 | 0.93 | 2.48 | 1.04 | 2.58 | 2.18 | 2.82 | -0.77 | 0.28 | 0.9 | 1.11 | -0.02 | 2.79 | 1.98 | 5.43 | -0.93 |
| COc1ccccc1-c1cc(/C=C2\C(=O)Nc3ncc(Br)cc32)cc(Br)c1O | 5.91 | 4.86 | 7.42 | 0.86 | 1.67 | 2.44 | 3.84 | 4.82 | 6.73 | 0.98 | 4.6 | 0.85 | 1.21 | 1.81 | 1.69 | 5.31 | 6.33 | 3.43 | 7.22 | 3.34 |
| COc1ccc2ncn(-c3cc(O[C@H](C)c4ccccc4C(F)(F)F)c(C(N)=O)s3)c2c1 | 0.95 | -0.5 | 5.44 | 1.4 | 3.11 | 1.46 | 0.47 | -1.28 | -0.25 | -0.67 | -2.31 | -0.78 | -1.64 | -0.39 | -0.49 | -0.9 | -0.93 | 0.76 | 5.8 | -0.92 |
| CN(C)CCNC(=O)Nc1ccc(N(C)c2ccnc(Nc3ccc(CS(C)(=O)=O)cc3)n2)cc1 | 4.63 | 4.54 | 5.02 | 0.83 | -0.68 | 3.83 | 0.79 | 3.72 | 11.9 | 3.93 | 4.89 | 2.39 | 1.2 | 1.53 | 1.45 | 2.22 | 2.99 | 4.47 | 9.32 | 6.51 |
| Cc1cc(O)cc(C)c1/C=C/c1cncc(C(N)=O)c1 | 2.76 | 2.47 | 6.44 | 0.89 | 1.57 | 2.8 | 0.66 | 0.67 | 4 | 1.68 | 1.91 | 1.42 | 3.35 | 1.06 | 0.98 | 1.57 | 1.76 | 2.85 | 3.03 | 3.52 |
| CC1(C)CC(n2cnc(-c3ccc(F)cc3)c2-c2ccnc(N)n2)CC(C)(C)N1 | -1.67 | 0.69 | -0.31 | 0.52 | -0.57 | -3.33 | -6.27 | -4.96 | -4.4 | -7.58 | -7.03 | 2.01 | -7.74 | -2.49 | -2.73 | 21.4 | 26.4 | 1.88 | 0.57 | 1.34 |
| CC1=C(C(=O)Nc2ccc3[nH]nc(C)c3c2)C(c2ccc(C(F)(F)F)cc2)CC(=O)N1 (stereo not given) | 2.9 | 1.76 | 4.44 | 0.07 | 0.57 | 2.48 | 2.75 | 1.95 | 6.02 | 3.37 | 4.3 | 1.35 | 0.55 | 1.67 | 0.92 | 0.91 | 3.08 | 1.38 | 3.89 | -1.82 |
| CS(=O)(=O)CCNCc1ccc(-c2ccc3ncnc(Nc4ccc(OCc5cccc(C(F)(F)F)c5)cc4)c3c2)o1 | 2.36 | 3.02 | 7.55 | -2.56 | -0.39 | 5.09 | 7.64 | 4.17 | 5.4 | 6.71 | 5.63 | 0.29 | 1.78 | 3.06 | 3.74 | 5.88 | 8.3 | 0.99 | 3.78 | 0.32 |
| NS(=O)(=O)c1ccc(N/N=C2\C(=O)Nc3cccc(CCc4ccncc4)c32)cc1 | 1.32 | -0.63 | 4.29 | 1.59 | 0.34 | 1.74 | 1.93 | -0.6 | 0.61 | -0.39 | -1.65 | -0.47 | -0.08 | -0.02 | -0.84 | 0.82 | 0.37 | 2.29 | 5.9 | 1.2 |
| COc1cc(N2CCN(C(C)C)CC2)ccc1Nc1nc(Nc2cccc3ncccc23)c2cc[nH]c2n1 | 1.11 | -0.04 | 9.94 | 1.22 | 4.44 | 0.3 | 1.78 | -0.49 | 4.32 | -1.26 | -1.59 | -1.36 | -0.27 | -0.17 | -0.87 | -0.09 | 0.19 | 0.48 | 2.18 | 0.2 |
| O=C(Nc1n[nH]c2nnc(-c3cccnc3)cc12)C1CC1 | 1.88 | -1.25 | 1.45 | 1.28 | 0.43 | 0.7 | -2.5 | -1.27 | -0.14 | -1.32 | -2.01 | -0.69 | -0.41 | -0.72 | -0.2 | 0.08 | -0.37 | -0.14 | 0.29 | 0.23 |
| COC(=O)Nc1nc2ccc(Oc3ccc(NC(=O)Nc4cc(C(F)(F)F)ccc4F)cc3)cc2s1 | 0.75 | 0.25 | 1.63 | 0.98 | 2.48 | -6.7 | 0.48 | -0.62 | -0.04 | -0.48 | -1.22 | -1.5 | -7.94 | 0.26 | -0.42 | 7.74 | 20.3 | 0.76 | 0.29 | 0.41 |
| CCn1c(-c2nonc2N)nc2cncc(C(=O)NCCNC)c21 | -0.37 | 3.51 | 6.88 | -2.59 | 0.71 | 2.97 | -0.23 | 4.63 | 5.44 | 3.2 | 0.19 | 1.52 | 1.62 | 2.34 | 1.53 | 3.52 | 3.94 | 1.84 | 14.9 | 1.81 |
